# Results taken from PMC5540273 (PLoS ONE, 2017).
# Values joined by “and” are separate entries in the source; they are usually repeats but may differ in a detail not shown here. Equal values may be shown once. Read-outs that look alike come from different tables or passages of the source.
# Tests used:
# PAK4 = details: concentration: 1 μM, replicates: in singlicate, n = 1
# PAK6 = details: concentration: 1 μM, replicates: in singlicate, n = 1
# PAK7 = details: concentration: 1 μM, replicates: in singlicate; n = 1
# PCTK1 = test system: T1, PCTK1; details: concentration: 1 μM, replicates: in singlicate; n = 1
# T1 construct: gene CDK16
# PCTK2 = test system: T2, PCTK2; details: concentration: 1 μM, replicates: in singlicate, n = 1
# T2 construct: gene CDK17
# PCTK3 = test system: T3, PCTK3; details: concentration: 1 μM, replicates: in singlicate, n = 1
# T3 construct: gene CDK18
# PDGFRA = details: concentration: 1 μM, replicates: in singlicate, n = 1
# PDGFRB = details: concentration: 1 μM, replicates: in singlicate, n = 1
# PDPK1 = details: concentration: 1 μM, replicates: in singlicate, n = 1
# PFTAIRE2 = details: concentration: 1 μM, replicates: in singlicate, n = 1
# PFTK1 = test system: T4, PFTK1; details: concentration: 1 μM, replicates: in singlicate, n = 1
# T4 construct: gene CDK14
# PHKG1 = details: concentration: 1 μM, replicates: in singlicate, n = 1
# PHKG2 = details: concentration: 1 μM, replicates: in singlicate; n = 1
# PIK3C2B = details: concentration: 1 μM, replicates: in singlicate; n = 1
# PIK3C2G = details: concentration: 1 μM, replicates: in singlicate; n = 1
# PIK3CA = details: concentration: 1 μM, replicates: in singlicate, n = 1
# PIK3CB = details: concentration: 1 μM, replicates: in singlicate, n = 1
# PIK3CD = details: concentration: 1 μM, replicates: in singlicate; n = 1
# PIK3CG = details: concentration: 1 μM, replicates: in singlicate, n = 1
# PIK4CB = test system: T5, PIK4CB; details: concentration: 1 μM, replicates: in singlicate, n = 1
# T5 construct: gene PI4KB
# 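Further: KINOMEscan kinase panel screen.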
smiles,measurement,setting,value
Cc1cccc(-c2nc(-c3ccc(S(C)(=O)=O)cc3)sc2-c2ccncc2)c1,%Inh,PAK4,10%
same,%Inh,PAK6,18%
same,%Inh,PAK7,0%
same,%Inh,PCTK1,0%
same,%Inh,PCTK2,0%
same,%Inh,PCTK3,0%
same,%Inh,PDGFRA,10%
same,%Inh,PDGFRB,0%
same,%Inh,PDPK1,26%
same,%Inh,PFTAIRE2,10%
same,%Inh,PFTK1,0%
same,%Inh,PHKG1,0%
same,%Inh,PHKG2,0%
same,%Inh,PIK3C2B,0%
same,%Inh,PIK3C2G,49%
same,%Inh,PIK3CA,20%
same,%Inh,PIK3CB,1%
same,%Inh,PIK3CD,25%
same,%Inh,PIK3CG,10%
same,%Inh,PIK4CB,0%
Fc1ccc(-c2ncn(CCCN3CCOCC3)c2-c2ccccn2)cc1 [SB-211742],%Inh,PAK4,0%
same,%Inh,PAK6,8%
same,%Inh,PAK7,0%
same,%Inh,PCTK1,0%
same,%Inh,PCTK2,2%
same,%Inh,PCTK3,0%
same,%Inh,PDGFRA,0%
same,%Inh,PDGFRB,0%
same,%Inh,PDPK1,0%
same,%Inh,PFTAIRE2,20%
same,%Inh,PFTK1,0%
same,%Inh,PHKG1,50%
same,%Inh,PHKG2,0%
same,%Inh,PIK3C2B,0%
same,%Inh,PIK3C2G,0%
same,%Inh,PIK3CA,0%
same,%Inh,PIK3CB,0%
same,%Inh,PIK3CD,0%
same,%Inh,PIK3CG,0%
same,%Inh,PIK4CB,0%
Cl.Cl.Cl.Fc1ccc(-c2ncn(C3CCNCC3)c2-c2ccnc(Nc3ccccc3)n2)cc1 [SB-238039],%Inh,PAK4; 1 µM,9% and 12%
same,%Inh,PAK6; 1 µM,0% and 11%
same,%Inh,PAK7,10%
same,%Inh,PCTK1,0%
same,%Inh,PCTK2; 1 µM,0% and 4%
same,%Inh,PCTK3; 1 µM,0% and 6%
same,%Inh,PDGFRA; 1 µM,0% and 26%
same,%Inh,PDGFRB; 1 µM,52% and 13%
same,%Inh,PDPK1; 1 µM,6% and 0%
same,%Inh,PFTAIRE2; 1 µM,0% and 21%
same,%Inh,PFTK1; 1 µM,16% and 0%
same,%Inh,PHKG1; 1 µM,4% and 0%
same,%Inh,PHKG2,0%
same,%Inh,PIK3C2B,0%
same,%Inh,PIK3C2G,0%
same,%Inh,PIK3CA; 1 µM,6% and 0%
same,%Inh,PIK3CB; 1 µM,0% and 13%
same,%Inh,PIK3CD,0%
same,%Inh,PIK3CG; 1 µM,0% and 26%
same,%Inh,PIK4CB; 1 µM,7% and 34%
CCc1nc(-c2cccc(C)c2)c(-c2ccnc(NCc3ccccc3)c2)s1,%Inh,PAK4,22%
same,%Inh,PAK6,11%
same,%Inh,PAK7,0%
same,%Inh,PCTK1,0%
same,%Inh,PCTK2,13%
same,%Inh,PCTK3,0%
same,%Inh,PDGFRA,30%
same,%Inh,PDGFRB,39%
same,%Inh,PDPK1,3%
same,%Inh,PFTAIRE2,7%
same,%Inh,PFTK1,1%
same,%Inh,PHKG1,0%
same,%Inh,PHKG2,22%
same,%Inh,PIK3C2B,0%
same,%Inh,PIK3C2G,18%
same,%Inh,PIK3CA,0%
same,%Inh,PIK3CB,16%
same,%Inh,PIK3CD,0%
same,%Inh,PIK3CG,0%
same,%Inh,PIK4CB,0%
COc1ccc(Nc2ncc(C#N)c(Nc3ccccc3C(N)=O)n2)cc1N1CCN(C)CC1.Cl [GSK1558669],%Inh,PAK4,99.2%
same,%Inh,PAK6,93.9%
same,%Inh,PAK7,99.9%
same,%Inh,PCTK1,99.2%
same,%Inh,PCTK2,98.2%
same,%Inh,PCTK3,88%
same,%Inh,PDGFRA,97.9%
same,%Inh,PDGFRB,100%
same,%Inh,PDPK1,37%
same,%Inh,PFTAIRE2,97.6%
same,%Inh,PFTK1,99.4%
same,%Inh,PHKG1,89%
same,%Inh,PHKG2,85%
same,%Inh,PIK3C2B,0%
same,%Inh,PIK3C2G,0%
same,%Inh,PIK3CA,0%
same,%Inh,PIK3CB,0%
same,%Inh,PIK3CD,0%
same,%Inh,PIK3CG,0%
same,%Inh,PIK4CB,15%
COc1ccc(S(=O)(=O)NC2CCN(c3cc(C)nc(Nc4cccc(C#N)c4)n3)CC2)cc1.O=C(O)C(F)(F)F [GSK1653539],%Inh,PAK4,0%
same,%Inh,PAK6,0%
same,%Inh,PAK7,30%
same,%Inh,PCTK1,0%
same,%Inh,PCTK2,0%
same,%Inh,PCTK3,0%
same,%Inh,PDGFRA,0%
same,%Inh,PDGFRB,12%
same,%Inh,PDPK1,0%
same,%Inh,PFTAIRE2,3%
same,%Inh,PFTK1,11%
same,%Inh,PHKG1,0%
same,%Inh,PHKG2,9%
same,%Inh,PIK3C2B,12%
same,%Inh,PIK3C2G,0%
same,%Inh,PIK3CA,6%
same,%Inh,PIK3CB,100%
same,%Inh,PIK3CD,0%
same,%Inh,PIK3CG,33%
same,%Inh,PIK4CB,0%
O=C(NOCC1CC1)c1ccc(F)c(F)c1Nc1ccc(I)cc1Cl,%Inh,PAK4,0%
same,%Inh,PAK6,0%
same,%Inh,PAK7,3%
same,%Inh,PCTK1,0%
same,%Inh,PCTK2,0%
same,%Inh,PCTK3,1%
same,%Inh,PDGFRA,0%
same,%Inh,PDGFRB,8%
same,%Inh,PDPK1,0%
same,%Inh,PFTAIRE2,0%
same,%Inh,PFTK1,0%
same,%Inh,PHKG1,0%
same,%Inh,PHKG2,0%
same,%Inh,PIK3C2B,0%
same,%Inh,PIK3C2G,0%
same,%Inh,PIK3CA,15%
same,%Inh,PIK3CB,0%
same,%Inh,PIK3CD,0%
same,%Inh,PIK3CG,0%
same,%Inh,PIK4CB,100%
O=c1cc(N2CCOCC2)nc2n(Cc3cccc4ccccc34)ccn12 [GSK2333389],%Inh,PAK4,0%
same,%Inh,PAK6,0%
same,%Inh,PAK7,0%
same,%Inh,PCTK1,2%
same,%Inh,PCTK2,0%
same,%Inh,PCTK3,7%
same,%Inh,PDGFRA,0%
same,%Inh,PDGFRB,6%
same,%Inh,PDPK1,10%
same,%Inh,PFTAIRE2,29%
same,%Inh,PFTK1,0%
same,%Inh,PHKG1,2%
same,%Inh,PHKG2,0%
same,%Inh,PIK3C2B,0%
same,%Inh,PIK3C2G,0%
same,%Inh,PIK3CA,0%
same,%Inh,PIK3CB,99.7%
same,%Inh,PIK3CD,89%
same,%Inh,PIK3CG,3%
same,%Inh,PIK4CB,6%
O=C(Nc1cccc(-c2nn3ncccc3c2-c2ccnc(Nc3cccc(C(F)(F)F)c3)n2)c1)c1c(F)cccc1F [GSK299495],%Inh,PAK4,0%
same,%Inh,PAK6,0%
same,%Inh,PAK7,0%
same,%Inh,PCTK1,6%
same,%Inh,PCTK2,0%
same,%Inh,PCTK3,23%
same,%Inh,PDGFRA,0%
same,%Inh,PDGFRB,99.7%
same,%Inh,PDPK1,0%
same,%Inh,PFTAIRE2,0%
same,%Inh,PFTK1,11%
same,%Inh,PHKG1,0%
same,%Inh,PHKG2,0%
same,%Inh,PIK3C2B,0%
same,%Inh,PIK3C2G,0%
same,%Inh,PIK3CA,0%
same,%Inh,PIK3CB,0%
same,%Inh,PIK3CD,25%
same,%Inh,PIK3CG,0%
same,%Inh,PIK4CB,0%
O=c1cc(N2CCOCC2)nc2n(Cc3cccc(F)c3)ccn12 [GSK2297430],%Inh,PAK4,0%
same,%Inh,PAK6,0%
same,%Inh,PAK7,0%
same,%Inh,PCTK1,5%
same,%Inh,PCTK2,0%
same,%Inh,PCTK3,27%
same,%Inh,PDGFRA,0%
same,%Inh,PDGFRB,12%
same,%Inh,PDPK1,32%
same,%Inh,PFTAIRE2,7%
same,%Inh,PFTK1,12%
same,%Inh,PHKG1,0%
same,%Inh,PHKG2,0%
same,%Inh,PIK3C2B,0%
same,%Inh,PIK3C2G,0%
same,%Inh,PIK3CA,0%
same,%Inh,PIK3CB,99%
same,%Inh,PIK3CD,6%
same,%Inh,PIK3CG,0%
same,%Inh,PIK4CB,0%
